# Screens: PubChem, National Center for Advancing Translational Sciences (NCATS)
# An excerpt weighted towards active compounds, which were near 21% of everything screened.
# IL1B secr inh = blocks inflammasome-driven IL-1 beta release; THP-1 LPS/ATP IL-1B secretion, AlphaLISA, 16 h; hits give low values; activity change, % at 57.5 µM; hit rate 4.7% among 360,000; in the data active means activity change below about -50%; inconclusive means mostly about -30% to -49%; further: on the % scale 0 is the no-effect control and ±100 the full control effect
#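 Secreted IL-1B measured by AlphaLISA bead assay after 16 h compound exposure of THP-1 cells; compounds (final up to 57.5 uM) added 1 h before LPS (250 ng/mL) and ATP (1.25 mM) stimulation; lower signal means less secretion.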
# DT40 TDP1 no CPT = qHTS for Inhibitors of human tyrosyl-DNA phosphodiesterase 1 (TDP1): qHTS in cells in absence of CPT. Potency, µM (titrated, usually from 46.2 µM), for the others: at the top dose activity change, negative = growth inhibition, usual class: inhibitors. hit rate 15% among 420,000. DT40 Tdp1-/- hTDP1 cells, no CPT, ATP luminescence, 48 h; further: potency means the concentration at half of the fitted maximal effect; on the % scale 0 is the no-effect control and ±100 the full control effect; nearly all actives have a fitted effect of over 55% in size
#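 DT40 Tdp1-/-;hTDP1 cells, no CPT (DMSO vehicle only), 400 cells/well; compounds pin-transferred; ≥48 hr, 37 °C; CellTiter-Glo 30 min RT dark, luminescence read.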
# ClpP mod = qHTS Assay for Activators of ClpP; ATP-dependent Clp protease proteolytic subunit (Bacillus subtilis (strain 168)), P80244; purified B. subtilis ClpP, FRET peptide cleavage, 20 min; Potency, µM (titrated, usually from 57.5 µM), for inactives: top-dose activity change, negative = active; hit rate 1.9% among 340,000; AID 651965, 2013; active means well fitted falling curve with a large enough effect; inconclusive means small, poorly fitted or top-dose-only effect; inactive means no such curve, though single readings can be large or run the other way; further: potency means the concentration at half of the fitted maximal effect; the source files actives as falling curves though it sought activators and does not explain the sign; nearly all actives have a fitted effect of over 65% in size
# Target sequence (P80244 whole entry, looked up): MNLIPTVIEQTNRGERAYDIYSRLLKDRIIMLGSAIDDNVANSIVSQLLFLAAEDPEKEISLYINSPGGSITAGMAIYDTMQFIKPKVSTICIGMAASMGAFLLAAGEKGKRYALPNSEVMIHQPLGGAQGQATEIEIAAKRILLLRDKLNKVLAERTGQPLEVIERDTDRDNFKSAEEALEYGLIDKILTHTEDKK
#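 FRET quenching reversal measured ClpP activation: 10 microg/mL B. subtilis ClpP at pH 8 with the FRET-FV decapeptide, read at 430 nm after 320 nm excitation. The 20-min minus 0-min signal was scaled between DMSO/no-enzyme wells and ADEP (5.8 microM final).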
# DRD3 antagonist = D3 dopamine receptor (human) antagonism | D3R cells, DiscoveRx beta-arrestin luminescence, antagonist mode; hits give low values | max response, negative = inhibition, % | hit rate 2.5% among 360,000 | AID 652054 | P35462; in the data active means max response below about -50%; inconclusive means no clear call, values can overlap the other calls; further: on the % scale 0 is the no-effect control and ±100 the full control effect
# Target sequence (P35462 whole entry, looked up): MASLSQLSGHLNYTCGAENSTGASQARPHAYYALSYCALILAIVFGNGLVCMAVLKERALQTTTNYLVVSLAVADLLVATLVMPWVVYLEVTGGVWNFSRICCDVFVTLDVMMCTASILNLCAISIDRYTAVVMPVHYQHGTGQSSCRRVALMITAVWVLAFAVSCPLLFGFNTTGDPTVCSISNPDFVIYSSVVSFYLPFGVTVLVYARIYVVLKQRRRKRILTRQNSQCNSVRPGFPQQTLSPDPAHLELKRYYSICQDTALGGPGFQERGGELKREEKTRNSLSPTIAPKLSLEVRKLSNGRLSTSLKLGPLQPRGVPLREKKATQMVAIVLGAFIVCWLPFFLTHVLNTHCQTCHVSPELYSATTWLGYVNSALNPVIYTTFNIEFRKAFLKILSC
#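 Cells expressing the human receptor were seeded at 1500 cells/well, incubated overnight at 37 degrees C in 5% CO2, then exposed to library compounds with dopamine controls for 90 minutes at 37 degrees C before luminescent detection.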
# DT40 TDP1 CPT = growth inhibition of DT40 Tdp1-/-;hTDP1 cells with camptothecin (screen for TDP1 inhibitors); hit rate 12% among 420,000; Potency, µM (doses to about 46.2 µM), for the others: at the top dose activity change, negative = growth inhibition, most hits filed as inhibitors; chicken DT40 Tdp1-/-;hTDP1 cells + 20 nM CPT, ATP luminescence, 48 h; further: potency means the concentration at half of the fitted maximal effect; on the % scale 0 is the no-effect control and ±100 the full control effect; nearly all actives have a fitted effect of over 55% in size
#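 Cell growth measured by CellTiter-Glo luminescence after a minimum 48 h, 37 C compound exposure with 20 nM CPT in Tdp1-knockout DT40 cells stably expressing hTDP1, seeded 400/well; qHTS titration format.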
# D3 ag = agonists of human D3 dopamine receptor. P35462. D3R DiscoveRx beta-arrestin cells, luminescence, 90 min. max activation, %. hit rate 0.58% among 410,000; in the data active means max activation above about 30%; further: 0% is about no effect
#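 Cells at 1500/well, incubated overnight, then treated with pinned compounds (dopamine as control) for 90 min at 37 degrees C. DiscoveRx reagent added for 30 - 60 minutes at room temperature; luminescence read.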
# An asterisk follows results filed as active; ? = inconclusive; . = no result given; [ ] = dose if it differs, or a comment. Unless noted, the call rests on the fitted dose curve; in most records, active means well fitted inhibition curve with a large enough effect; inconclusive means small, poorly fitted or top-dose-only effect; inactive means flat fitted curve, though single readings scatter.
SMILES,IL1B secr inh,DT40 TDP1 no CPT,ClpP mod,DRD3 antagonist,DT40 TDP1 CPT,D3 ag
CCOC(=O)c1ccccc1NC(=O)N(Cc1ccco1)C1CCN(C(C)=O)CC1,.,?,-15%,.,?,-18
Cc1cc(C(=O)COC(=O)c2ccc(O)cc2O)c(C)n1C(C)C,7,13µM*,4%,18,18µM*,1
Cc1ccc(Cn2c(CO)cnc2SCc2cccc(F)c2)cc1,.,?,1%,.,?,4
Cc1cc(N2CCN(C)CC2)nc2ccc(NC(=S)N3CCCCCC3)cc12,-5,-30%,7%,-12,-4%,-14
CC1(Cc2ccc(Cl)c(Cl)c2)C(=O)Nc2c(Cl)ccc(Cl)c21 (stereo unspecified),27,?,0%,?,?,-3
O=C(Nc1cccc(-c2nc3ccccc3o2)c1)c1ccc(N2C(=O)C3C4C=CC(C4)C3C2=O)cc1 (stereo unspecified),65,8.2µM*,?,12,7.3µM*,1
Cc1cccc(C)c1NC(=O)C1(C)CSCC(=O)N1CC(C)C (stereo unspecified),16,-4%,-3%,-8,4%,-2
CC(C)=CCC/C(C)=C/CNC(=O)C[C@H]1C[C@H](C(=O)N2CCCCC2)[C@@]2(C)c3[nH]c4cc(-c5ccco5)ccc4c3CCN2C1=O,-67*,21µM*,4%,-23,?,9
Cc1cc(C)n2nc(-c3ccco3)nc2n1,8,4%,-3%,-2,4%,-10
Fc1ccc(NC(=S)NCc2cccnc2)cc1,18,-4%,.,-2,18%,-7
COc1ccc(CN2CCOc3ccc(C(O)c4cccnc4)cc3C2)cc1O (stereo unspecified),.,-19%,.,.,4%[9.04 µM],.
Cc1ccccc1S(=O)Cc1ccc(C(=O)NC2CC2)o1 (stereo unspecified),-9,0%,2%,-1,3%,1
CN(C)C=Nc1ncc2c3ccccc3n(Cc3ccccc3)c2c1C#N,-4,?,32µM*,2,-26%,2
COc1ccc(-c2cc(-c3ccccc3)nc(N3CCCC3)n2)cc1OC,-10,-19%,25µM*,49,-7%,41*
Cc1oc2ccc(O)c(CN3CCOCC3)c2c1C(=O)Nc1cccc(C(F)(F)F)c1,.,?,-2%,.,16µM*,-16
CCOC(=O)C1CCN(C2=NC(=O)/C(=C/c3ccc(Cl)cc3)S2)CC1,-50*,-10%,-1%,-10,?,2
Cc1csc(SCC(=O)c2c(N)n(CC(C)C)c(=O)n(C)c2=O)n1,4,21µM*,1%,11,16µM*,25
O=C(COC(=O)CC1c2ccccc2CCN1S(=O)(=O)c1ccccc1)Nc1ccccc1 (stereo unspecified),0,21µM*,1%,4,?,-8
CCOC(=O)c1sc2nc(CSc3ccccc3)nc(N3CCC(C(N)=O)CC3)c2c1C,-116*,23µM*,.,-8,?,-18
Cc1ccc(-c2nnn3c2nc(Cl)c2ccccc23)cc1,-75*,4.6µM*,.,3,2.9µM*,16
O=C(Nc1ccc(-c2noc(CCc3ccccc3)n2)cc1)c1ccco1,-5,?,-1%,4,18µM*,6
O=C(NC1CCN(Cc2ccccc2)CC1)c1cccc(S(=O)(=O)Nc2cc(C(F)(F)F)ccc2Cl)c1,-6,?,-4%,?,?,-10
Cc1ccc(Nc2nc(C(=O)N3CCC(C(=O)NCc4ccccc4)CC3)cs2)cc1,?,?,.,0,-25%,3
O=C(CCc1ccncc1)NC1CCCc2c1cnn2-c1cc(F)cc(F)c1 (stereo unspecified),13,?,.,2,1%,-11
CCN(CC)CCN1C(=O)c2ccccc2NC1c1ccc(F)cc1 (stereo unspecified),1,3%,32µM*,-27,-5%,1
SMILES,IL1B secr inh,DT40 TDP1 no CPT,ClpP mod,DRD3 antagonist,DT40 TDP1 CPT,D3 ag
COCCn1c(=O)cnc2cnc(Oc3ccc(OC)cc3)nc21,.,-17%,.,.,-25%,.
Cc1ccc(NC(=O)Cc2ccc(-n3c(C)nc4cccnc43)cc2)c(Cl)c1,.,4.1µM*,-2%,.,5.2µM*,-2
O=C(Nc1nnc([C@@H]2C[C@H](O)[C@@H](CO)O2)s1)NC1CCCCC1,18,-5%,-1%,-15,-11%,-3
O=C(CN1CCC(n2nnc3cc(F)ccc32)CC1)Nc1ccc2c(c1)CCC2,?,?,14µM*,-76*,?,-11
CCN(C(=O)Cn1c(=O)oc2cc(S(=O)(=O)N3CCCCCC3)ccc21)c1cccc(C)c1,.,21µM*,-18%,.,?,-3
CC(OC(=O)C1=NN(c2ccccc2)C(=O)CC1)C(=O)NC1CCCCC1C (stereo unspecified),-6,-3%,-2%,-6,8%,8
Cc1cc(C(=O)N2CCCC(C(=O)c3ccc4ccccc4c3)C2)n(C)n1 (stereo unspecified),19,21µM*,.,-12,?,5
Cc1ccc(Cn2c(C(C)Nc3nc(-c4ccc(C)cc4)cs3)nc3cc(Cl)c(Cl)cc32)cc1 (stereo unspecified),-2,-15%,-1%,-28,?,-5
COC(=O)CN1C(=O)CSc2ccc(S(=O)(=O)N3CCOCC3)cc21,.,-5%,1%,.,24%,-10
CC(C)(C)OC(=O)N1CCC(c2c(C(=O)N3CCOCC3)cnn2-c2ccccc2Cl)CC1,.,1%,-1%,.,5%,4
Cc1cccc(NC(=O)c2ccccc2[N+](=O)[O-])n1,-1,9%,1%,1,-1%,7
c1ccc(-c2nnnn2-c2ccccc2)cc1,-2,21%,-1%,2,6%,12
CCOc1ccccc1NC(=O)c1sc2nc(C)nc(N3CCOCC3)c2c1C,15,?,0%,4,5%,-7
CCOc1ccc2oc(=O)cc(CN3CCN(c4ccc(OC)cc4)CC3)c2c1,.,21µM*,-3%,.,?,-1
CC(=O)N1c2ccccc2CC1C(=O)N1CCN(c2ccccc2F)CC1 (stereo unspecified),.,-4%,-3%,.,?,-2
O=C(Nc1cccc(Cl)c1)Nc1ccc2c(c1)OCO2,?,16µM*,0%,10,?,2
